Source: the supplement of paper PMC10037445
Over roughly 2,900 compounds, “NF-kB SEAP reporter activity, fold change vs agonist alone” has its median near 0.99; the highest 2% begin near 2.6. The sample as a whole holds a higher share of the highest values than the screen did.

Experiments:
RAW-Dual [1] = assay: NF-kB SEAP reporter activity, fold change vs agonist alone; cytotoxicity flag (confluency mask): cytotoxic (confluency <70% of control); higher = enhanced NF-kB activity
Procedure, shortened: (§1)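 RAW-Dual macrophages were seeded in DMEM at 50,000 cells/well in 384-well plates, given 50 nL of library stock by pin tool, and given a PRR agonist 1 h later. Plates were held at 37 °C, 5% CO2 for 20 hours, after which supernatant was read for IRF by QuantiLuc luminescence and for NF-κB by QuantiBlue absorbance at 620 nm. Reporter activity is expressed as fold change over wells that received agonist alone. A well was called cytotoxic when IncuCyte confluency fell below 70% of agonist controls in both mask sets.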

RAW-Dual [2] = assay: NF-kB SEAP reporter activity, fold change vs agonist alone; higher = enhanced NF-kB activity
Procedure, shortened: as §1

RAW-Dual [3] = assay: NF-kB SEAP reporter activity, fold change vs agonist alone; cytotoxicity flag (confluency mask): not cytotoxic; higher = enhanced NF-kB activity
Procedure, shortened: as §1

[4] = agonist: ODN 1826 (TLR9) 0.5 ug/mL
[5] = agonist: Pam2CSK4 (TLR2/6) 0.1 ug/mL
[6] = agonist: Pam3CSK4 (TLR2/1) 0.1 ug/mL
[7] = library stock concentration (final ~1000-fold dilution): 10 mM, cytotoxicity flag (confluency mask): cytotoxic (confluency <70% of control), agonist: Imiquimod (TLR7) […]
[8] = library stock concentration (final ~1000-fold dilution): 10 mM, cytotoxicity flag (confluency mask): cytotoxic (confluency <70% of control), agonist: MPLA (TLR4) […]
[9] = library stock concentration (final ~1000-fold dilution): 10 mM, cytotoxicity flag (confluency mask): not cytotoxic, agonist: Imiquimod (TLR7) […]
[10] = library stock concentration (final ~1000-fold dilution): 10 mM, cytotoxicity flag (confluency mask): not cytotoxic, agonist: MPLA (TLR4) […]

`Cc1[nH]c(/C=C2\C(=O)Nc3ccc(S(=O)(=O)Cc4c(Cl)cccc4Cl)cc32)c(C)c1C(=O)N1CCCC1CN1CCCC1` (stereo not drawn) (library stock concentration (final ~1000-fold dilution): 10 mM) was tested, and the “NF-kB SEAP reporter activity” value (RAW-Dual [1]; agonist: LPS (TLR4) 0.1 ug/mL) was 0.658, the “NF-kB SEAP reporter activity” value (RAW-Dual [1]; [4]) was 1.39 and the “NF-kB SEAP reporter activity” value (RAW-Dual [1]; [5]) was 0.551. The “NF-kB SEAP reporter activity” value (RAW-Dual [1]; [6]) was 0.886.

In the case of `Cc1[nH]c(/C=C2\C(=O)Nc3ccc(S(=O)(=O)Cc4c(Cl)cccc4Cl)cc32)c(C)c1C(=O)N1CCCC1CN1CCCC1` (stereo not drawn), the “NF-kB SEAP reporter activity” value (RAW-Dual [2]; [7]) is reported as 2.04 and the “NF-kB SEAP reporter activity” value (RAW-Dual [2]; [8]) is reported as 1.3.

`CC(C)Oc1ccc(C(=O)NC(CNC(=O)CN(C)C)Cc2ccc(-c3cn4cccc(C(C)O)c4n3)cc2)cc1Cl` (stereo not drawn) (library stock concentration (final ~1000-fold dilution): 10 mM) was tested, and the “NF-kB SEAP reporter activity” value (RAW-Dual [3]; agonist: LPS (TLR4) 0.1 ug/mL) was 0.934, the “NF-kB SEAP reporter activity” value (RAW-Dual [3]; [4]) was 0.199 and the “NF-kB SEAP reporter activity” value (RAW-Dual [3]; [5]) was 1.02. For the same molecule, the “NF-kB SEAP reporter activity” value (RAW-Dual [3]; [6]) was 1.03.

For `CC(C)Oc1ccc(C(=O)NC(CNC(=O)CN(C)C)Cc2ccc(-c3cn4cccc(C(C)O)c4n3)cc2)cc1Cl` (stereo not drawn), the “NF-kB SEAP reporter activity” value (RAW-Dual [2]; [9]) was 1.37 and the “NF-kB SEAP reporter activity” value (RAW-Dual [2]; [10]) was 1.39.

`Nc1ncnc2c1c(I)cn2C1OC(CO)C(O)C1O` (stereo not drawn) was tested, and the “NF-kB SEAP reporter activity” value (RAW-Dual [2]; [7]) was 0.145 and the “NF-kB SEAP reporter activity” value (RAW-Dual [2]; [8]) was 0.26.

`Nc1ncnc2c1c(I)cn2C1OC(CO)C(O)C1O` (stereo not drawn) (library stock concentration (final ~1000-fold dilution): 10 mM) was tested, and the “NF-kB SEAP reporter activity” value (RAW-Dual [1]; agonist: LPS (TLR4) 0.1 ug/mL) was 0.213, the “NF-kB SEAP reporter activity” value (RAW-Dual [1]; [4]) was 0.195 and the “NF-kB SEAP reporter activity” value (RAW-Dual [1]; [5]) was 0.0844. For the same molecule, the “NF-kB SEAP reporter activity” value (RAW-Dual [1]; [6]) was 0.123.

For `C=C1CCC(O)CC1=CC=C1CCCC2(C)C1CCC2C(C)CCCC(C)C` (stereo not drawn), the “NF-kB SEAP reporter activity” value (RAW-Dual [2]; library stock concentration (final ~1000-fold dilution): 1 mM, cytotoxicity flag (confluency mask): not cytotoxic, agonist: Imiquimod (TLR7) […]) was 1.17 and the “NF-kB SEAP reporter activity” value (RAW-Dual [2]; library stock concentration (final ~1000-fold dilution): 1 mM, cytotoxicity flag (confluency mask): not cytotoxic, agonist: MPLA (TLR4) […]) was 0.651.

In the case of `C=C1CCC(O)CC1=CC=C1CCCC2(C)C1CCC2C(C)CCCC(C)C` (stereo not drawn) (library stock concentration (final ~1000-fold dilution): 1 mM), the “NF-kB SEAP reporter activity” value (RAW-Dual [3]; agonist: LPS (TLR4) 0.1 ug/mL) is reported as 0.593, the “NF-kB SEAP reporter activity” value (RAW-Dual [3]; [4]) is reported as 1.12 and the “NF-kB SEAP reporter activity” value (RAW-Dual [3]; [5]) is reported as 1.12. The “NF-kB SEAP reporter activity” value (RAW-Dual [3]; [6]) was 1.27.

With `O=C(O)CCN1C(=O)C(=Cc2ccc(-c3ccc([N+](=O)[O-])cc3)o2)SC1=S` the “NF-kB SEAP reporter activity” value (RAW-Dual [2]; [9]) was 0.675 and the “NF-kB SEAP reporter activity” value (RAW-Dual [2]; [10]) was 0.731.

For `O=C(O)CCN1C(=O)C(=Cc2ccc(-c3ccc([N+](=O)[O-])cc3)o2)SC1=S` (library stock concentration (final ~1000-fold dilution): 10 mM), the “NF-kB SEAP reporter activity” value (RAW-Dual [3]; agonist: LPS (TLR4) 0.1 ug/mL) was 0.807, the “NF-kB SEAP reporter activity” value (RAW-Dual [3]; [4]) was 0.649 and the “NF-kB SEAP reporter activity” value (RAW-Dual [3]; [5]) was 0.104. For the same molecule, the “NF-kB SEAP reporter activity” value (RAW-Dual [3]; [6]) was 0.296.

`COc1ccc(-c2ccc3c(N4CCOCC4)nc(N4CC(C)OC(C)C4)nc3n2)cc1CO` (stereo not drawn) was tested, and the “NF-kB SEAP reporter activity” value (RAW-Dual [2]; [9]) was 0.91 and the “NF-kB SEAP reporter activity” value (RAW-Dual [2]; [10]) was 0.935.

`COc1ccc(-c2ccc3c(N4CCOCC4)nc(N4CC(C)OC(C)C4)nc3n2)cc1CO` (stereo not drawn) (library stock concentration (final ~1000-fold dilution): 10 mM) was tested, and the “NF-kB SEAP reporter activity” value (RAW-Dual [3]; agonist: LPS (TLR4) 0.1 ug/mL) was 0.793, the “NF-kB SEAP reporter activity” value (RAW-Dual [3]; [4]) was 0.836 and the “NF-kB SEAP reporter activity” value (RAW-Dual [3]; [5]) was 0.365. The “NF-kB SEAP reporter activity” value (RAW-Dual [3]; [6]) was 0.707.

In the case of `CCc1nn(CCCN2CCN(c3cccc(Cl)c3)CC2)c(=O)n1CCOc1ccccc1.Cl` (library stock concentration (final ~1000-fold dilution): 10 mM), the “NF-kB SEAP reporter activity” value (RAW-Dual [3]; agonist: LPS (TLR4) 0.1 ug/mL) is reported as 0.981, the “NF-kB SEAP reporter activity” value (RAW-Dual [3]; [4]) is reported as 0.799 and the “NF-kB SEAP reporter activity” value (RAW-Dual [3]; [5]) is reported as 0.822. For the same molecule, the “NF-kB SEAP reporter activity” value (RAW-Dual [3]; [6]) was 0.646.

For `O=c1n(CCCN2CCN(c3cccc(Cl)c3)CC2)nc2ccccn12`, the “NF-kB SEAP reporter activity” value (RAW-Dual [2]; [9]) was 2.36 and the “NF-kB SEAP reporter activity” value (RAW-Dual [2]; [10]) was 2.42.

`CCc1nn(CCCN2CCN(c3cccc(Cl)c3)CC2)c(=O)n1CCOc1ccccc1.Cl` was tested, and the “NF-kB SEAP reporter activity” value (RAW-Dual [2]; [10]) was 0.878.

For `Cl.O=c1n(CCCN2CCN(c3cccc(Cl)c3)CC2)nc2ccccn12`, the “NF-kB SEAP reporter activity” value (RAW-Dual [2]; library stock concentration (final ~1000-fold dilution): 2 mM, cytotoxicity flag (confluency mask): not cytotoxic, agonist: Imiquimod (TLR7) […]) was 1.05 and the “NF-kB SEAP reporter activity” value (RAW-Dual [2]; library stock concentration (final ~1000-fold dilution): 2 mM, cytotoxicity flag (confluency mask): not cytotoxic, agonist: MPLA (TLR4) […]) was 1.08.

`Cl.O=c1n(CCCN2CCN(c3cccc(Cl)c3)CC2)nc2ccccn12` (library stock concentration (final ~1000-fold dilution): 2 mM) was tested, and the “NF-kB SEAP reporter activity” value (RAW-Dual [3]; agonist: LPS (TLR4) 0.1 ug/mL) was 1.15, the “NF-kB SEAP reporter activity” value (RAW-Dual [3]; [4]) was 1.04 and the “NF-kB SEAP reporter activity” value (RAW-Dual [3]; [5]) was 1.1. For the same molecule, the “NF-kB SEAP reporter activity” value (RAW-Dual [3]; [6]) was 1.37.

In the case of `O=c1n(CCCN2CCN(c3cccc(Cl)c3)CC2)nc2ccccn12` (library stock concentration (final ~1000-fold dilution): 10 mM), the “NF-kB SEAP reporter activity” value (RAW-Dual [3]; agonist: LPS (TLR4) 0.1 ug/mL) is reported as 2.72, the “NF-kB SEAP reporter activity” value (RAW-Dual [3]; [4]) is reported as 1.65 and the “NF-kB SEAP reporter activity” value (RAW-Dual [3]; [5]) is reported as 1.15. The “NF-kB SEAP reporter activity” value (RAW-Dual [3]; [6]) was 1.22.
